Bioassay records as filed in PubChem BioAssay.
Sampled rows, rich in hits. Any-hit rate of the full collection: about 4.1%.
MITF TRPM1 inh – MITF TRPM1 promoter inhibition in SK-MEL-5 cells. SK-MEL-5 TRPM1 promoter luciferase, 24 h. inhibition, % at 12.5 µM. hit rate 0.83% among 330,000. AID 488899;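 active = mean inhibition across replicates of 60% or more, whatever share of single replicates reaches that level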
TWEAK Fn14 block – TWEAK-Fn14 signaling inhibition; TWEAK-stimulated Fn14 reporter cells, luciferase luminescence, 8 h; inhibition, % at 10 µM; hit rate 2% among 360,000; in the data active = inhibition above about 50%
Shn3 inh set2 – Schnurri-3 reporter inhibition in Clone20 osteoblasts | hit rate 0.52% among 360,000 | AID 588674 | Clone20 osteoblast Shn3 3'UTR firefly luciferase, 24 h | inhibition, % at 12.5 µM;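 active = mean inhibition of at least 75% with every replicate also reaching 75%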
TROY NFkB inh – inhibitors of TROY-dependent NF-kB signaling; Q293 LMP1-TROYcd NF-kB luciferase reporter, 4 h; inhibition, % at 10 µM; hit rate 0.98% among 360,000;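 active = compounds whose plate-normalised and pattern-corrected inhibition of the luciferase reporter signal at the single screening dose is 50% or more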
EBV LMP1 NFkB – Epstein-Barr LMP1 NF-kappaB reporter inhibition | LMP1-induced NF-kappaB luciferase reporter cells, luminescence | inhibition, % at 12.5 µM | hit rate 0.69% among 350,000 | AID 504558; in the data active = inhibition above about 41%
Peg3 prom inh – reduces Peg3 promoter-driven luciferase expression in HeLa; HeLa PEG-Prom luciferase reporter, luminescence, overnight; inhibition, % at 20 µM; hit rate 1.7% among 360,000;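 active = inhibition of at least 50% at 20 µM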
A number is an active result; n = inactive; u = inconclusive; x = no result shown.

SMILES	MITF TRPM1 inh	TWEAK Fn14 block	Shn3 inh set2	TROY NFkB inh	EBV LMP1 NFkB	Peg3 prom inh
CC1(C(=O)NS(=O)(=O)c2ccc(Cl)s2)CCN1C(=O)C1(c2ccc(Cl)cc2)CC1 (stereo not drawn)	x	n	n	n	x	n
Nc1c2c(nc3sc4c(c13)CCCC4)-c1ccccc1CC2	n	n	n	56	n	n
O=C(c1cccc(C(F)(F)F)c1)N1CCC(=O)N(C(CO)Cc2ccccc2)CC1 (stereo not drawn)	n	n	n	n	n	n
CC1CCCCC1NC(=O)/C(C#N)=C/c1ccccc1F (stereo not drawn)	u	70	n	n	n	96
NC(=O)N=Nc1c2[nH]c3ccccc3nc-2c2ccccc12	n	n	n	n	n	72
Nc1cccc(-c2nc3ccccc3[nH]2)c1	n	n	n	n	n	n
CCC(C)c1ccccc1NC(=O)COC(=O)C1=NN(c2ccccc2)C(=O)CC1 (stereo not drawn)	n	n	n	n	n	n
CN(C[C@H](Cc1ccccc1)N(C[C@H](c1ccccc1)N(CCc1ccccc1)N=O)N=O)N=O	n	n	87	n	n	n
CCCCNC(=O)C(=O)NCC1CCCN1S(=O)(=O)c1cccs1 (stereo not drawn)	n	n	n	n	n	n
COc1ccc(NC(=O)C2CCC(=O)N2S(=O)(=O)c2ccc(C)cc2)cc1Cl (stereo not drawn)	n	n	n	n	n	n
Cn1c(=O)c2c(SCC(=O)N3CCCc4ccccc43)nc(C3CC3)nc2n(C)c1=O	n	n	n	n	n	51.8
O=[N+]([O-])c1ccc2nc(-c3ccc(Cl)cc3)n(OCc3ccccc3)c2c1	n	n	n	56	n	n
OC[C@H]1O[C@@H](n2cnc3c(NCc4ccco4)ncnc32)[C@H](O)[C@@H]1O	66.2	n	n	n	n	n
Cc1cc(O)ccc1-c1cc(C(=O)NCc2ccc(F)cc2)[nH]n1	x	n	n	n	x	n
O=C(/C=C/c1ccccc1)NC(NC(=S)Nc1ccc(Cl)cc1)C(Cl)(Cl)Cl (stereo not drawn)	n	67.2	u	n	n	n
OC(CNCCC1C=Nc2ccccc21)Cn1c2ccc(Cl)cc2c2cc(Cl)ccc21 (stereo not drawn)	90.8	73.9	92.7	n	n	102.3
CCOc1ccc(C2=Nn3c(CC)nnc3SC2)cc1	n	n	n	n	n	n
N#CC1(NC(=O)CN2C(=O)c3ccccc3C2=O)CCCCC1	n	n	n	n	n	n
O=C(/C=C/c1ccc(F)cc1)Nc1cccc(S(=O)(=O)N2CCOCC2)c1	n	n	n	n	n	n
CCOc1ccc(N(CC(=O)NC2CCCC2)C(=O)CCC(=O)Nc2nccs2)cc1	n	n	n	n	n	n
CC1CCCCN1C(=O)CSc1nnc2c(n1)[nH]c1ccc(F)cc12 (stereo not drawn)	n	n	n	n	n	n
CCN(CC)C(=O)COc1ccc(-c2nnc(N3CCCCC3)c3ccccc23)cc1	n	n	n	n	n	n
Nn1c(SCC(=O)Nc2ccc3c(c2)OCCO3)nncc1=O	n	n	n	n	n	n
O=C(COc1ccc(/C=N/NC(=O)c2cc3ccccc3o2)cc1Br)Nc1ccccc1	93.2	n	n	n	n	99.1
O=C(Nc1ccc2oc(-c3cccnc3)nc2c1)c1ccc(Br)o1	n	n	n	x	n	n
SMILES	MITF TRPM1 inh	TWEAK Fn14 block	Shn3 inh set2	TROY NFkB inh	EBV LMP1 NFkB	Peg3 prom inh
COc1ccc(Cl)cc1NC(=O)CN(C)CC(=O)Nc1c(C)n(C)n(-c2ccccc2)c1=O	n	n	n	n	n	n
CC(O)(c1cccc(F)c1)c1nc(-c2cccc(C(F)(F)F)c2)cs1 (stereo not drawn)	x	n	n	n	x	n
CC(C(=O)OCC(=O)Nc1ccc(S(N)(=O)=O)cc1)N1C(=O)c2ccccc2C1=O (stereo not drawn)	n	n	n	n	n	n
CCOC(=O)C1(Cc2ccccc2C)CCCN(S(=O)(=O)CC)C1 (stereo not drawn)	n	n	n	n	n	n
OCCNCc1cc(Br)ccc1OCc1ccc(Cl)cc1	n	n	n	n	n	n
Cc1nc2ccccc2nc1SCC(=O)c1ccccc1	n	60	n	n	n	n
CCN=c1scc(C)n1/N=C/c1cc(Br)c(O)c(OC)c1	n	n	n	58	n	n
Cc1ccc(NC(=S)N(CCCN2CCCC2)Cc2cccn2Cc2ccc(Cl)cc2)cc1Cl	n	n	n	n	n	98
Cc1cccn2cc(-c3ccc(NC(=O)Cc4ccccc4)cc3)nc12	x	n	n	89	n	n
Cc1cccc(N/C=C/C(=O)c2cccs2)c1C	n	58	n	n	n	n
